Data reported in ChEMBL document CHEMBL3988442, “University of Dundee, Small-Polar-MMV Screening Library” (2021).
Out of some 48,000 compounds screened, about 13,000 (27%) showed an effect of 50% or more. The list shows a part of the results.

The compounds below were run on Wolbachia pipientis (assay: Anti-Wolbachia Cell-Based Screen). Settings: 5 µM.
Type: functional
Parameters: scale not given: in the data most compounds retested in dose-response had high values
`CCN(CCc1nccs1)C(=O)c1ncoc1C` was tested, and the “Percent Effect” value was -4.771%.
`Cc1ccc2c(c1)CN(C(=O)C1CCCCC1)C(CN(C)C)CO2.Cl` (stereo not drawn) was tested, and the “Percent Effect” value was -7.003%.
For `Cn1cc(C(=O)Nc2cccc(-c3ccc4c(c3)CCO4)n2)ccc1=O`, the “Percent Effect” value was 14%.
`O=C(CCNC(=O)c1ccoc1)NCc1ccccc1F` was tested, and the “Percent Effect” value was 0.6342%.
For `O=C(Nc1ccc(N2CCOCC2)nc1)N1CCc2sccc2C1`, the “Percent Effect” value was -5.037%.
`Cc1ccc(N2CC[C@H]3OCC[C@@]3(C(=O)N(C)C)C2)nn1` was tested, and the “Percent Effect” value was 116.6%.
In the case of `Cn1cc(C[C@H]2[C@H](O)CCN2C(=O)C2CCCC2)cn1`, the “Percent Effect” value is reported as -2.611%.
`CC1(C)OC(=O)N(CCCC(=O)c2ccc(F)cc2)C1=O` was tested, and the “Percent Effect” value was 116.7%.
In the case of `CCN(CC)C(=O)C(c1ccccc1)N1CCn2c(C)nnc2C1` (stereo not drawn), the “Percent Effect” value is reported as -5.766%.
`O=C1CC(N(C(=O)c2ccc(-n3cccc3)cc2)C2CC2)C(=O)N1` (stereo not drawn) was tested, and the “Percent Effect” value was -5.765%.
`Cc1ccc(N2CCO[C@@H]3CN(Cc4cccc(C)n4)CC[C@@H]3C2)nn1` was tested, and the “Percent Effect” value was 0.9995%.
`Cc1noc(CCCC(=O)NC(C)c2cccnc2)n1` (stereo not drawn) was tested, and the “Percent Effect” value was -10.11%.
With `CNC(=O)NC(=O)CN1CCC(c2cccc(F)c2)C1` (stereo not drawn) the “Percent Effect” value was -6.233%.
With `O=C(O)C(F)(F)F.O=C1NC2(CCN(CC3CC3)CC2)CC1c1ccccc1` (stereo not drawn) the “Percent Effect” value was -3.708%.
`CN1CCCCC12Cc1ccccc1CN(C(=O)C1CCCC1)C2` (stereo not drawn) was tested, and the “Percent Effect” value was 124.9%.
For `CC(=O)N1CCC(C(=O)NC2CC(C)(C)Oc3cc(C)ccc32)CC1` (stereo not drawn), the “Percent Effect” value was -7.853%.
For `CS(=O)(=O)NC[C@]12COC[C@H]1CN(C(=O)c1ccccc1)C2`, the “Percent Effect” value was 7.31%.
`CCCN1CCC(Cc2noc(-c3cccnc3OC)n2)CC1` was tested, and the “Percent Effect” value was 111%.
`CC(C)Oc1cccc(CNC(=O)NC(C)(C(=O)O)c2ccco2)c1` (stereo not drawn) was tested, and the “Percent Effect” value was 1.863%.
`O=C(Cc1cccs1)N1CCc2nnc(COc3cncnc3)n2CC1` was tested, and the “Percent Effect” value was -9.187%.
For `COc1ccc(C(C)NCCc2ccc(NC(C)=O)cc2)c(OC)c1` (stereo not drawn), the “Percent Effect” value was 110.9%.
For `COc1ccc(-c2cc(N)on2)cc1`, the “Percent Effect” value was 77.55%.
`COc1cccc(N2CC3(CCN(c4cnccn4)C3)CC2=O)c1` (stereo not drawn) was tested, and the “Percent Effect” value was -7.581%.
`c1cc(-c2noc(CN3CCn4c(nnc4C4CC4)C3)n2)co1` was tested, and the “Percent Effect” value was -9.374%.
For `CC(=O)N1CCc2c(nc(N(C)C)nc2NCc2cccs2)C1`, the “Percent Effect” value was 5.703%.
In the case of `CC(C)(C)n1cc(C#N)cc1NC(=O)CCS(=O)(=O)C1CCCC1`, the “Percent Effect” value is reported as -10.01%.
`O=C(CCc1cn[nH]c1)N1CCC(C2CCN(c3ncccn3)CC2)C1` (stereo not drawn) was tested, and the “Percent Effect” value was -3.024%.
With `O=C(Nc1cccc(N2CCN(CC3CC3)CC2)c1)N1CCCC1` the “Percent Effect” value was 0.3876%.
`Cc1cc(C)n(C2CCCN(C(=O)c3cn4cccnc4n3)C2)n1` (stereo not drawn) was tested, and the “Percent Effect” value was 140.9%.
`Cc1nc(C)n(CC2CCCN(CCC(=O)N3CCCCC3)C2)n1` (stereo not drawn) was tested, and the “Percent Effect” value was -10.32%.
`O=C1OCCN1CC(=O)N1C[C@H]2CC[C@@H]1CN(C(=O)c1ccccn1)C2` was tested, and the “Percent Effect” value was -8.504%.
In the case of `CC(C)Cc1cc(CNc2nc(-c3cccnc3)nc3c2CNC3)no1`, the “Percent Effect” value is reported as 13.84%.
With `COc1ccc(CNC(=O)Nc2ccc(S(=O)(=O)C(F)F)cc2)cc1` the “Percent Effect” value was 6.35%.
With `Cc1cnn(CC2CCCCN2Cc2nnc(-c3ccco3)o2)c1` (stereo not drawn) the “Percent Effect” value was 2.932%.
In the case of `O=C(N[C@@H]1CN(Cc2cccs2)[C@@H]2CCCO[C@@H]21)c1cscn1.O=C(O)C(F)(F)F`, the “Percent Effect” value is reported as 6.119%.
With `Cn1nc(C(=O)NC2CC2)cc1NC(=O)C1CC1` the “Percent Effect” value was -11.77%.
For `CN(CC(F)(F)F)C(=O)CN1CCC(c2cc3ccccc3[nH]2)CC1`, the “Percent Effect” value was -8.939%.
For `CN(CCC(C)(C)O)C(=O)C1CCC(=O)N(Cc2ccc(Cl)cc2)C1` (stereo not drawn), the “Percent Effect” value was -7.945%.
`CC(=O)NCCC1CCCCN1S(=O)(=O)c1cccc(C#N)c1` (stereo not drawn) was tested, and the “Percent Effect” value was -10.91%.
In the case of `CN(CC1(CO)CCC1)c1nc2c(c(=O)[nH]1)Cc1ccccc1OC2`, the “Percent Effect” value is reported as 9.578%.
With `Cc1cccc(CN2CCN(C(=O)c3cccnc3O)CC2)c1` the “Percent Effect” value was -8.356%.
For `Cc1sc2nc(CCN)nc(N3CCC(N4CCCC4)CC3)c2c1C`, the “Percent Effect” value was -8.408%.
`O=C(c1cc(-c2ccn(CC3CC3)n2)n2ccccc12)N1CCOCC1` was tested, and the “Percent Effect” value was -12.76%.
For `Cc1ccc(CN2CCC3(CC2)C(=O)N(CC(C)C)CCN3C)s1.O=C(O)C(F)(F)F.O=C(O)C(F)(F)F`, the “Percent Effect” value was 102.6%.
In the case of `CCOCc1nc2c(c(NC(CC)c3ccncc3)n1)CCNCC2` (stereo not drawn), the “Percent Effect” value is reported as -23.76%.
With `CC(C)[C@H](N)C(=O)N1CCSc2ccccc2C1.Cl` the “Percent Effect” value was 101.9%.
For `CS(=O)(=O)N1C[C@@H]2CC[C@H](C1)N(C(=O)CCc1ccsc1)C2`, the “Percent Effect” value was 10.69%.
In the case of `Cc1noc(C(C)C)c1C(=O)NCC(c1cccs1)N(C)C` (stereo not drawn), the “Percent Effect” value is reported as 102.8%.
In the case of `CSc1ccc(C(C)NC(=O)c2cc(C)on2)cc1` (stereo not drawn), the “Percent Effect” value is reported as -17.95%.
`CCn1cnnc1C1CCN(C(=O)CC(C)n2cccc2)CC1` (stereo not drawn) was tested, and the “Percent Effect” value was -3.98%.
In the case of `CCN(Cc1cccc2c1OCO2)C(=O)Nc1cn[nH]c1`, the “Percent Effect” value is reported as 109.5%.
With `O=C(c1cccnc1)N1C[C@@H]2CN(CCN3CCCC3)C(=O)[C@@H]2C1` the “Percent Effect” value was -1.372%.
For `CCc1nccn1C1CCCN(C(=O)c2ccc3c(c2)OCO3)C1` (stereo not drawn), the “Percent Effect” value was 0.5679%.
For `CC(C)N(C)CC(=O)N(C)C(c1cccc(F)c1)c1ccccn1` (stereo not drawn), the “Percent Effect” value was 102.7%.
In the case of `Cc1ccc(OCC(C)NS(=O)(=O)Cc2ccon2)cc1` (stereo not drawn), the “Percent Effect” value is reported as 103.4%.
With `CSCCCN1CCCC1c1noc(C)n1` (stereo not drawn) the “Percent Effect” value was -3.652%.
`CC(C)(C)CCN1CCN(Cn2nccc2-c2cccnc2)CC1` was tested, and the “Percent Effect” value was -19.45%.
For `COC(=O)CN(C(=O)c1ccco1)c1cccc(F)c1`, the “Percent Effect” value was 6.947%.
In the case of `O=C(C1CCOCC1)N1C[C@@H](F)[C@@H](OCc2nc3cc(F)ccc3[nH]2)C1`, the “Percent Effect” value is reported as -12.95%.
In the case of `O=C(c1cc(-n2cccn2)ccc1Cl)N1CCC(N2CCCC2=O)CC1`, the “Percent Effect” value is reported as 95.9%.
With `CN(Cc1cccc2cccnc12)C1CCS(=O)(=O)C1.O=C(O)CC(O)(CC(=O)O)C(=O)O` (stereo not drawn) the “Percent Effect” value was 164.7%.
With `CN(C)S(=O)(=O)NCc1nn(CCN2CCCC2)c(=O)c2ccccc12` the “Percent Effect” value was 91.81%.
In the case of `Cc1nc(CN2CCCC2c2c(C)nn(C)c2Cl)no1` (stereo not drawn), the “Percent Effect” value is reported as -6.071%.
In the case of `COCC(=O)N1Cc2cn(C)nc2C(COc2cccnc2)C1` (stereo not drawn), the “Percent Effect” value is reported as -3.351%.
With `CCc1cnc(C)nc1NCCC(=O)N1CCC(C)CC1` the “Percent Effect” value was -0.3722%.
`CCC(N)C(=O)N1CCC(OCc2ccc(Cl)c(Cl)c2)CC1.Cl` (stereo not drawn) was tested, and the “Percent Effect” value was 104.6%.
In the case of `O=S(=O)(NCCCN1CC=CC1)c1cncc(Cl)c1`, the “Percent Effect” value is reported as -17.29%.
For `COCCN1CCN(CC(=O)N(C)Cc2ccsc2)CC1C` (stereo not drawn), the “Percent Effect” value was 9.964%.
In the case of `NC(=O)CCn1cc(CNCCCc2ccccc2O)c2ccccc21`, the “Percent Effect” value is reported as 15.24%.
`CCS(=O)(=O)N1C[C@H]2CN(c3cnn(C)c3)C(=O)[C@H]2C1` was tested, and the “Percent Effect” value was -14.71%.
For `C[C@@H]1CN(CC(C)(C)N2CCOCC2)C[C@@]1(O)C1CC1`, the “Percent Effect” value was 17.03%.
For `CC(C)c1ncncc1C(=O)N1CCN(Cc2ccccn2)CC1`, the “Percent Effect” value was 108.4%.
With `c1ccc(-n2ccnc2)c(CNCC2CNc3ccnn3C2)c1` (stereo not drawn) the “Percent Effect” value was -6.615%.
In the case of `CS(=O)(=O)NC[C@]12COC[C@H]1CN(C(=O)CCc1ccccc1)C2`, the “Percent Effect” value is reported as -0.4913%.
In the case of `Cn1cc(NS(=O)(=O)c2ccc(OC(F)(F)F)cc2)ccc1=O`, the “Percent Effect” value is reported as -16.2%.
`CCN(C)S(=O)(=O)N(CC)Cc1cccc(-c2ccncc2)c1` was tested, and the “Percent Effect” value was 31.71%.
`Cc1cnc(NC2CCN(CC(=O)Nc3ccccc3)CC2)nc1C` was tested, and the “Percent Effect” value was 3.522%.
In the case of `O=C(c1cccnc1-n1cccn1)N1CCN(CC2CC2)CC1`, the “Percent Effect” value is reported as -16.04%.
With `CC(C)c1cc(NCC2(Cn3cccn3)CC2)nc(N)n1` the “Percent Effect” value was 7.043%.
For `Cc1cc(C)c(CNC(=O)NCCc2cccnc2)c(=O)[nH]1`, the “Percent Effect” value was -5.274%.
In the case of `O=C(NC1CCN(c2ccc(-c3ccccc3F)nn2)C1)C1CCC1` (stereo not drawn), the “Percent Effect” value is reported as -17.95%.
`O=C(NC1CCCCC1)N1CCn2c(nnc2C2CCCN2)C1` (stereo not drawn) was tested, and the “Percent Effect” value was 120.9%.
With `CC(C#N)CSc1ccccc1NCC(=O)NC(C1CC1)C1CC1` (stereo not drawn) the “Percent Effect” value was -11.19%.
For `CCN(C)C(=O)c1ccc2c(c1)C(c1nc[nH]n1)CN2S(C)(=O)=O` (stereo not drawn), the “Percent Effect” value was -2.777%.
With `CC1CCc2sc(C(=O)Nc3cnn(C)c3)cc2C1` (stereo not drawn) the “Percent Effect” value was 18.64%.
`Cc1cnc(C(=O)N2CCOCC2C)cn1` (stereo not drawn) was tested, and the “Percent Effect” value was 99.05%.
With `CC(C)CN1CCC(NC(=O)NCCC(=O)NCc2ccccc2)CC1` the “Percent Effect” value was -0.3399%.
For `Cc1nnc([C@@]23CCO[C@@H]2CCN(S(=O)(=O)c2cccnc2)C3)o1`, the “Percent Effect” value was 88.28%.
With `Cn1cnc2c1CCN(Cc1csc(C3CCCC3)n1)C2` the “Percent Effect” value was 102.6%.
`Cc1nonc1C1CCCN1C(=O)c1cc2n(n1)CCCN(C(C)C)C2` (stereo not drawn) was tested, and the “Percent Effect” value was 4.032%.
With `Cl.Cn1ccnc1CNC(=O)c1ccnc(C2CCNCC2)c1` the “Percent Effect” value was 112.8%.
`O=C(CCn1ccc2ccc(F)cc21)/N=c1\[nH]nc(C2CCCO2)s1` (stereo not drawn) was tested, and the “Percent Effect” value was 105.1%.
`CCCNc1ncc(CN2CCN(C)C(=O)C2C)cn1` (stereo not drawn) was tested, and the “Percent Effect” value was -4.636%.
For `COCCN1C(=O)C2(CCC(C(=O)Nc3ccccn3)CC2)N=C1C` (stereo not drawn), the “Percent Effect” value was 12.9%.
`Cc1ccccc1CN(Cc1ccccn1)C(=O)CN(C)C(C)C` was tested, and the “Percent Effect” value was -1.429%.
`CN(C)Cc1ccnc(C2CCCN2Cc2ccc3ncccc3c2)n1` (stereo not drawn) was tested, and the “Percent Effect” value was 102.5%.
For `O=C1NC2(Cc3ccccc31)CN(CC1CCOCC1)C2`, the “Percent Effect” value was 125.6%.
In the case of `Cc1cc(CN2CCCn3nc(CCC(=O)O)cc3C2)ccc1F`, the “Percent Effect” value is reported as -13.15%.
In the case of `CCc1noc(CN(C)C(=O)COc2cccc(Cl)c2C)n1`, the “Percent Effect” value is reported as 4.111%.
With `Cc1nc(CN(C)C2CCN(CC(=O)N(C)CCC#N)C2)no1` (stereo not drawn) the “Percent Effect” value was -8.122%.
In the case of `CCc1cnccc1C(=O)NC1CCN(C(=O)OC)CC1`, the “Percent Effect” value is reported as 94.08%.
`Clc1cccc(Cl)c1CN(CCCN1CCOCC1)Cc1cccnc1` was tested, and the “Percent Effect” value was 149.3%.
With `Cc1c(C(=O)N2CCCC2c2cnn(C)c2)cnn1-c1ccccc1` (stereo not drawn) the “Percent Effect” value was 112.8%.
